Source: PubChem BioAssay
Methyltransferases: Primary Screen for Target Class Profiling of Small Molecule Inhibitors of Methyltransferases; AID 1745853, 2022; calls only at 40 µM; 25,000 tested, 3.9% active; purified enzyme, MTase-Glo SAH luminescence; active compounds read low; call rule not given here
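Each enzyme was reacted with SAM and its substrate, with compounds tested once at 40 uM; SAH formed was read by MTase-Glo luminescence.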
Calls only; ! = repeats disagree. Shown is part of a subset that was picked to be rich in hits.

What do the screens show for `COc1ccc(OC)c(NC(=O)N2CCn3c(C)ccc3C2C(C)C)c1` (stereo not drawn)?
Methyltransferases: inactive

Results for C=C1C(=O)O[C@@H]2/C=C(/C)CC3C=C(C[C@H](OC(=O)/C(C)=C\C)[C@@H]12)C(=O)O3 (stereo partly drawn) ?
Methyltransferases: inactive

How did CCCc1c(-c2ccc(O)cc2)nn(-c2ccc(O)cc2)c1-c1ccc(O)cc1 do in these assays?
Methyltransferases: active

How did CCOC(=O)c1cc2n(n1)CC(C)(C(=O)NC1CCC(C)CC1)N(c1ccc(Cl)cc1C)C2=O (stereo not drawn) do in these assays?
Methyltransferases: inactive

What do the screens show for `CCOCCCNC(=O)C1c2c(n(C)c3ccccc23)SCC(=O)N1c1cc(OC)cc(OC)c1` (stereo not drawn)?
Methyltransferases: inactive

What do the screens show for `Cc1ccccc1NC(=O)c1ncn2c1C(=O)N(C1CC1)C(C)(C(=O)NCc1ccc(F)cc1)C2` (stereo not drawn)?
Methyltransferases: inactive

What do the screens show for `O=C(CCCn1nc(-c2ccccc2)c2ccccc21)N1CCN(c2ccc(F)cc2)CC1`?
Methyltransferases: inactive

How did CCn1c(-c2nonc2N)nc2c(C#CC(C)(C)O)ncc(OCC3CCCNC3)c21 (stereo not drawn) do in these assays?
Methyltransferases: active

Results for Oc1cc(O)cc(/C=C/c2ccc(O)c(O)c2)c1 ?
Methyltransferases: active

What do the screens show for `COc1ccc(-c2nnc(-c3ccc(Cl)c(S(=O)(=O)N4CCCCC4)c3)o2)cc1OC`?
Methyltransferases: inactive

Results for c1cn2cc(-c3ccc4cn[nH]c4c3)nc(Nc3ccc(N4CCOCC4)cc3)c2n1 ?
Methyltransferases: active

How did C=C1C(=O)O[C@H]2[C@H]1[C@@H](OC(=O)C(C)CO)C[C@@]1(C)[C@H](O)CCC(=O)[C@H]21 (stereo partly drawn) do in these assays?
Methyltransferases: inactive

What do the screens show for `CC(C)CNC(=O)c1ccc2c(=O)n(CC(C)C)c3nn(Cc4ccc(F)cc4)c(=O)n3c2c1`?
Methyltransferases: inactive

What do the screens show for `CC1CCC(NC(=O)C2(C)Cn3c(cc4sccc43)C(=O)N2CCN2CCCCCC2)CC1` (stereo not drawn)?
Methyltransferases: inactive

Results for CC(c1ccccc1)N1C(=O)c2ccccc2CC1(C)C(=O)NC1CCCCCCC1 (stereo not drawn) ?
Methyltransferases: inactive

Results for COc1cccc2c1OCCCN(Cc1cn(-c3ccccc3)nn1)C2 ?
Methyltransferases: inactive

What do the screens show for `Cc1ccc(Cn2c(=O)c3ccccc3n3c(=O)n(CC(=O)Nc4ccc(C)c(C)c4)nc23)cc1`?
Methyltransferases: inactive

What do the screens show for `CC1(C(=O)NC2CCCCCC2)Cn2c(cc3ccccc32)C(=O)N1Cc1ccc2c(c1)OCO2` (stereo not drawn)?
Methyltransferases: inactive

How did CCOCCCNC(=O)CCc1nnc2n(Cc3ccc(Cl)cc3)c(=O)c3ccccc3n12 do in these assays?
Methyltransferases: inactive

What do the screens show for `CCCn1c(=O)c2ccc(Cl)cc2n2c(SCc3ccccc3)nnc12`?
Methyltransferases: inactive

What do the screens show for `O=C(CSc1nnc2n(Cc3ccccc3)c(=O)c3ccccc3n12)Nc1cccc(F)c1`?
Methyltransferases: inactive

What do the screens show for `N=C(N)SCCc1cnc[nH]1`?
Methyltransferases: inactive

What do the screens show for `CCOC(=O)CNC(=O)N1Cc2c(sc3c2CCCC3)-n2cccc2C1c1cccc(OC)c1` (stereo not drawn)?
Methyltransferases: inactive

What do the screens show for `Cc1cc2c(cc3n2CC(C)(C(=O)NC2CCCCCCC2)N(CCc2ccccc2)C3=O)o1` (stereo not drawn)?
Methyltransferases: inactive

What do the screens show for `CCN(CC)CCCN1C(=O)c2ccc(-c3ccco3)n2CC1(C)C(=O)NC1CCCCC1` (stereo not drawn)?
Methyltransferases: inactive

What do the screens show for `CCCn1c(=O)c2cc(F)ccc2n2c(SCC(=O)Nc3ccc4c(c3)OCCO4)nnc12`?
Methyltransferases: inactive

Results for CN(C)[C@@H]1CCc2[nH]c3ccc(NC(=O)c4ccc(F)cc4)cc3c2C1 ?
Methyltransferases: active

How did O=C(Nc1ccc(S(=O)(=O)C(F)(F)F)cc1)C1=CCN(c2ncccc2C(F)(F)F)CC1 do in these assays?
Methyltransferases: inactive

Results for COc1cccc(-c2ccccc2NC(=O)C2CCN(Cc3ccccc3F)CC2)c1 ?
Methyltransferases: inactive

What do the screens show for `CCCn1c(=O)c2ccc(C(=O)NCC(C)C)cc2n2c(SCC(=O)c3ccccc3)nnc12`?
Methyltransferases: inactive

How did C=C1CCC[C@]2(C)CC[C@@](O)(C(=C)C(=O)O)C[C@@H]12 do in these assays?
Methyltransferases: inactive

Results for Cc1oc(C(O)c2ccccc2)nc1C(=O)Nc1ccc(C(=O)Nc2ccccc2)cc1 (stereo not drawn) ?
Methyltransferases: inactive

Results for COc1cc2c(=O)[nH]c3c(C(=O)NCc4ccc5c(c4)OCO5)sc(=S)n3c2cc1OC ?
Methyltransferases: inactive

Results for CCCN1C(=O)c2c(C(=O)NCCC3=CCCCC3)ncn2CC1(C)C(=O)NCc1ccc(F)cc1 (stereo not drawn) ?
Methyltransferases: inactive

What do the screens show for `CCCn1c(=O)c2ccc(C(=O)NC3CCCC3)cc2n2c(=O)n(Cc3cccc(Cl)c3)nc12`?
Methyltransferases: inactive

How did O=C(COC(=O)C(Cc1c[nH]c2ccccc12)NC(=O)c1ccc(Cl)cc1)c1ccc(Br)cc1 (stereo not drawn) do in these assays?
Methyltransferases: inactive

Results for O=C(c1ccccc1F)N1CCn2ncc(C(=O)N3CCOCC3)c2C1 ?
Methyltransferases: inactive

What do the screens show for `Cc1ccc2c(c1)c(=O)[nH]c1c(C(=O)NCc3ccc4c(c3)OCO4)sc(=S)n12`?
Methyltransferases: active

What do the screens show for `Cc1ccc(C)c(C(=O)Cn2nc3n(Cc4ccccc4)c(=O)c4ccccc4n3c2=O)c1`?
Methyltransferases: inactive

How did Fc1ccc(C(OCCCc2cnc[nH]2)c2ccc(F)cc2)cc1 do in these assays?
Methyltransferases: active

Results for Cc1cc(F)ccc1-c1[nH]nc2ncc(-c3ccnn3C)nc12 ?
Methyltransferases: inactive

What do the screens show for `CC#C[C@@H](CC(=O)O)c1ccc(OCc2cccc(-c3ccc(C(F)(F)F)cc3)c2)cc1`?
Methyltransferases: active

What do the screens show for `N=C(N)c1ccc(OCCCCCOc2ccc(C(=N)N)cc2)cc1` (tested in a mixture with another compound)?
Methyltransferases: active

How did C/C=C(\C)C(=O)O[C@H]1[C@@H](O[C@]2(COC(=O)CC(C)C)O[C@H](COC(=O)C(C)C)[C@@H](OC(C)=O)[C@@H]2O)O[C@H](COC(C)=O)[C@@H](O)[C@@H]1O do in these assays?
Methyltransferases: active

Results for COc1ccc(NC(=O)N2CCn3cccc3C2C)c(OC)c1 (stereo not drawn) ?
Methyltransferases: inactive

How did CN1C(=O)c2cc(C(=O)NCCN3CCOCC3)nn2CC1(C)C(=O)NCc1ccc(F)cc1 (stereo not drawn) do in these assays?
Methyltransferases: inactive

What do the screens show for `CC[N+]1(C/C2=C/CCCCCC2)CCC(NC(=O)C2c3cc(Cl)ccc3Oc3ccc(Cl)cc32)CC1` (stereo not drawn)?
Methyltransferases: active

Results for CCc1ccc(NC(=O)CSc2nnc3n(CCCOC(C)C)c(=O)c4ccccc4n23)cc1 ?
Methyltransferases: inactive

How did CC(C)CCn1c(=O)c2ccccc2n2c(SCc3ccccc3F)nnc12 do in these assays?
Methyltransferases: inactive

Results for Cn1c(=O)c2ccc(C(=O)NC3CCCC3)cc2n2c(=O)n(CC(=O)Nc3cccc(Cl)c3)nc12 ?
Methyltransferases: inactive

What do the screens show for `CN1C(=O)c2cc(C(=O)NCc3ccc(F)cc3)nn2CC1(C)C(=O)NCc1ccc(F)cc1` (stereo not drawn)?
Methyltransferases: inactive
